About 8,800 targets were measured; listed, in parts, are those with a hit and a random draw of the rest. About 0.5% of all pairs of compound and target were hits. Unmarked numbers belong to inactive results.
What was measured:
Experiment in all cases: log2 fold change, soluble protein after heating vs DMSO (PISA); higher = thermal stabilisation; K562 lysate, 10 uM; active = over 0.2 and 3.5 SD of the protein, either way, in both replicates (recomputed)
[1] = compound: C#Cc1cccc(Nc2ncnc3cc(OCCOC)c(OCCOC)cc23)c1 [erlotinib]
In short: (§1)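 Soluble protein was defined as the supernatant remaining after 21,000xg for 90 min, following pooling of heated aliquots and adjustment to 0.5% NP-40 at 4°C. Before that, crude K562 extract at 1 mg/mL protein in PBS pH 7.4 with 1 mM MgCl2 was treated with 10 μM compound for 30 min and heated for 3 min across 48°C-58°C. Quantification used TMTpro 16plex LC-MS/MS with channel sums equalised, and values are log-two fold changes in thermal stability relative to solvent controls from duplicates.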

[2] = compound: C/C(=N\NC(=O)C1=CC(=CC=C1)S(=O)(=O)N2CCOCC2)/C3=C(C=CC(=C3)Cl)O
In short: as §1

[3] = compound: C1=CC(=CC=C1C2=NC3=C(N2)C=C(C=C3)C(=O)N)OC4=CC=C(C=C4)Cl
In short: as §1

[4] = compound: C1=CC2=C(C=CC(=C2)/C=C\3/C(=O)NC(=NCC4=CC=CS4)S3)N=C1
In short: as §1

[5] = compound: C1=CC2=NC=CN=C2C=C1/C=C/3\C(=O)NC(=O)S3
In short: as §1

[6] = compound: C1=CC=C(C=C1)C2=NC(=C(N2)C3=CC=NC=C3)C4=CC(=C(C=C4)Cl)O
In short: as §1

[7] = compound: C1=CC=C2C(=C1)C3=NNC4=CC=CC(=C43)C2=O
In short: as §1

[8] = compound: C1COCCN1CCN2C3=CC=CC=C3N=C2NC(=O)C4=CC(=CC=C4)[N+](=O)[O-] [IRAK-1-4 Inhibitor I]
In short: as §1

[9] = compound: C=CC(=O)N1CCC[C@@H](n2nc(-c3ccc(Oc4ccccc4)cc3)c3c(N)ncnc32)C1 [ibrutinib]
In short: as §1

[10] = compound: CC(=O)c1cnc2ccc(-c3cc(Cl)c(O)c(Cl)c3)nc2c1N[C@H]1CC[C@H](CN(C)C)CC1
In short: as §1

[11] = compound: CC(C)(C)Cn1c(N)nc2ccc(-c3[nH]c(C(C)(C)C)nc3-c3ccc(F)cc3)nc21 [ralimetinib]
In short: as §1

[12] = compound: CC(C)(O)CC(=O)NCCn1ccc2ncnc(Nc3ccc(Oc4cccc(C(F)(F)F)c4)c(Cl)c3)c21
In short: as §1

[13] = compound: CC(C)C1=C2N=C(C=C(N2N=C1)NCC3=CC=CC=C3)NCCCCCCN
In short: as §1

[14] = compound: CC1=C(C(CC(=O)N1)C2=CC=C(C=C2)C(F)(F)F)C(=O)NC3=C(C=C4C(=C3)C=NN4)F
In short: as §1

[15] = compound: CC1=C(C2=C(C=C1)C(=O)C3=CC=CC=C3N2CCCN)C
In short: as §1

[16] = compound: CC1=C(C=C(C=C1)NC(=O)C2=CC(=CC=C2)C(C)(C)C#N)NC3=CC4=C(C=C3)N=CN(C4=O)C
In short: as §1

[17] = compound: CC1=C(C=C(C=C1)NC(=O)C2=CC(=CC=C2)N(C)C)NC(=O)C3=CC=C(C=C3)O
In short: as §1

[18] = compound: CC1=CC=C(C=C1)SC2=C3C=C(SC3=CN=C2)C(=O)N
In short: as §1

[19] = compound: C1CCN(C1)C(=O)NC2=CC=CC(=C2)NC3=NC=C(C(=N3)NCCC4=CN=CN4)Br
In short: as §1

[20] = compound: C1CN(CCC1(CC2=CC=C(C=C2)Cl)N)C3=NC=NC4=C3C=CN4
In short: as §1

Sequence of UniProt P49336 (P49336 whole entry, looked up): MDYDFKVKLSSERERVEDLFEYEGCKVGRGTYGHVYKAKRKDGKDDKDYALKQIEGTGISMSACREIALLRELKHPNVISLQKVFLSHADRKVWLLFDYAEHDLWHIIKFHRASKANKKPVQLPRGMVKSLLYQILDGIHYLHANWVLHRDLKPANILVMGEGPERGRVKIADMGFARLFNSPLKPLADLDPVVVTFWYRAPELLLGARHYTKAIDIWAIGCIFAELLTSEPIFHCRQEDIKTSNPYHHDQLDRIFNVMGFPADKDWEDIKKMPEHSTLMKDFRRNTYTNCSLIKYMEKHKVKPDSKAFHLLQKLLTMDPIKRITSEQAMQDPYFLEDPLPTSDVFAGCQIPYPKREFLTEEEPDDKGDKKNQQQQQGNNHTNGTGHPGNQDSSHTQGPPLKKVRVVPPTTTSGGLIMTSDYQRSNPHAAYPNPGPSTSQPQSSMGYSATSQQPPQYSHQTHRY
Sequence of UniProt Q9BSU1 (Q9BSU1 whole entry, looked up): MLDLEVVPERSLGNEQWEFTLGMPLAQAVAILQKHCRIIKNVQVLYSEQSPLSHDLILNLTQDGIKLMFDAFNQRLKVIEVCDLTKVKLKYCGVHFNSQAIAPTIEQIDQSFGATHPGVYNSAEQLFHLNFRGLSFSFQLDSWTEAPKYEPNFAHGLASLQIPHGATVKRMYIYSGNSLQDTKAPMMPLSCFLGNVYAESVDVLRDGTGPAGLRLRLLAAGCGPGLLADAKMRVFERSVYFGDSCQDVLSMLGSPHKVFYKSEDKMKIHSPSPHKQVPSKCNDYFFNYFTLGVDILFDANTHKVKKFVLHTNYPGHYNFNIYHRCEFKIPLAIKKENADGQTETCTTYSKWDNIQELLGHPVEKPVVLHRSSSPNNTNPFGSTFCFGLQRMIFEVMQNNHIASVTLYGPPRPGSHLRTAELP
Sequence of UniProt P25440 (P25440 whole entry, looked up): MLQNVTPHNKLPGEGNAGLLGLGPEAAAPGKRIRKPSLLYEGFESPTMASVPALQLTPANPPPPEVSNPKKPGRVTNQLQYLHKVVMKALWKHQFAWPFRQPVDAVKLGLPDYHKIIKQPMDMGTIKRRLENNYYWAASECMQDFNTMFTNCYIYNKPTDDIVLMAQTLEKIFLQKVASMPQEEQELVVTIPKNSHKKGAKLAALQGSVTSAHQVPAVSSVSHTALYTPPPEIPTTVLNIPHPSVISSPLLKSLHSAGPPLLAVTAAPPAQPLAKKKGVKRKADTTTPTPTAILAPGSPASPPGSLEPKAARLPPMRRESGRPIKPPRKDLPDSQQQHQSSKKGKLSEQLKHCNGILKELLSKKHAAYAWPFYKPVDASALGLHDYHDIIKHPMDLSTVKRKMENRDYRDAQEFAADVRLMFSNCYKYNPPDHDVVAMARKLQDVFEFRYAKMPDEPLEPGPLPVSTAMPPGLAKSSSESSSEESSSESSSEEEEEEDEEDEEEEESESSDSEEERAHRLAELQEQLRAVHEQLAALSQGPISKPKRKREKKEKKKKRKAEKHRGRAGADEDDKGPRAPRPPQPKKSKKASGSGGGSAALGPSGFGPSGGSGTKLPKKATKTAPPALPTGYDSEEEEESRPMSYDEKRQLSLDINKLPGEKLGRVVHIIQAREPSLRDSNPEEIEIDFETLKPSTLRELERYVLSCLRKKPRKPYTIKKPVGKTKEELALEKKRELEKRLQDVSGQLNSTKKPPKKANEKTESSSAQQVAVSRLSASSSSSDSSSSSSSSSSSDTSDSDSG
Sequence of UniProt Q3L8U1 (Q3L8U1 whole entry, looked up): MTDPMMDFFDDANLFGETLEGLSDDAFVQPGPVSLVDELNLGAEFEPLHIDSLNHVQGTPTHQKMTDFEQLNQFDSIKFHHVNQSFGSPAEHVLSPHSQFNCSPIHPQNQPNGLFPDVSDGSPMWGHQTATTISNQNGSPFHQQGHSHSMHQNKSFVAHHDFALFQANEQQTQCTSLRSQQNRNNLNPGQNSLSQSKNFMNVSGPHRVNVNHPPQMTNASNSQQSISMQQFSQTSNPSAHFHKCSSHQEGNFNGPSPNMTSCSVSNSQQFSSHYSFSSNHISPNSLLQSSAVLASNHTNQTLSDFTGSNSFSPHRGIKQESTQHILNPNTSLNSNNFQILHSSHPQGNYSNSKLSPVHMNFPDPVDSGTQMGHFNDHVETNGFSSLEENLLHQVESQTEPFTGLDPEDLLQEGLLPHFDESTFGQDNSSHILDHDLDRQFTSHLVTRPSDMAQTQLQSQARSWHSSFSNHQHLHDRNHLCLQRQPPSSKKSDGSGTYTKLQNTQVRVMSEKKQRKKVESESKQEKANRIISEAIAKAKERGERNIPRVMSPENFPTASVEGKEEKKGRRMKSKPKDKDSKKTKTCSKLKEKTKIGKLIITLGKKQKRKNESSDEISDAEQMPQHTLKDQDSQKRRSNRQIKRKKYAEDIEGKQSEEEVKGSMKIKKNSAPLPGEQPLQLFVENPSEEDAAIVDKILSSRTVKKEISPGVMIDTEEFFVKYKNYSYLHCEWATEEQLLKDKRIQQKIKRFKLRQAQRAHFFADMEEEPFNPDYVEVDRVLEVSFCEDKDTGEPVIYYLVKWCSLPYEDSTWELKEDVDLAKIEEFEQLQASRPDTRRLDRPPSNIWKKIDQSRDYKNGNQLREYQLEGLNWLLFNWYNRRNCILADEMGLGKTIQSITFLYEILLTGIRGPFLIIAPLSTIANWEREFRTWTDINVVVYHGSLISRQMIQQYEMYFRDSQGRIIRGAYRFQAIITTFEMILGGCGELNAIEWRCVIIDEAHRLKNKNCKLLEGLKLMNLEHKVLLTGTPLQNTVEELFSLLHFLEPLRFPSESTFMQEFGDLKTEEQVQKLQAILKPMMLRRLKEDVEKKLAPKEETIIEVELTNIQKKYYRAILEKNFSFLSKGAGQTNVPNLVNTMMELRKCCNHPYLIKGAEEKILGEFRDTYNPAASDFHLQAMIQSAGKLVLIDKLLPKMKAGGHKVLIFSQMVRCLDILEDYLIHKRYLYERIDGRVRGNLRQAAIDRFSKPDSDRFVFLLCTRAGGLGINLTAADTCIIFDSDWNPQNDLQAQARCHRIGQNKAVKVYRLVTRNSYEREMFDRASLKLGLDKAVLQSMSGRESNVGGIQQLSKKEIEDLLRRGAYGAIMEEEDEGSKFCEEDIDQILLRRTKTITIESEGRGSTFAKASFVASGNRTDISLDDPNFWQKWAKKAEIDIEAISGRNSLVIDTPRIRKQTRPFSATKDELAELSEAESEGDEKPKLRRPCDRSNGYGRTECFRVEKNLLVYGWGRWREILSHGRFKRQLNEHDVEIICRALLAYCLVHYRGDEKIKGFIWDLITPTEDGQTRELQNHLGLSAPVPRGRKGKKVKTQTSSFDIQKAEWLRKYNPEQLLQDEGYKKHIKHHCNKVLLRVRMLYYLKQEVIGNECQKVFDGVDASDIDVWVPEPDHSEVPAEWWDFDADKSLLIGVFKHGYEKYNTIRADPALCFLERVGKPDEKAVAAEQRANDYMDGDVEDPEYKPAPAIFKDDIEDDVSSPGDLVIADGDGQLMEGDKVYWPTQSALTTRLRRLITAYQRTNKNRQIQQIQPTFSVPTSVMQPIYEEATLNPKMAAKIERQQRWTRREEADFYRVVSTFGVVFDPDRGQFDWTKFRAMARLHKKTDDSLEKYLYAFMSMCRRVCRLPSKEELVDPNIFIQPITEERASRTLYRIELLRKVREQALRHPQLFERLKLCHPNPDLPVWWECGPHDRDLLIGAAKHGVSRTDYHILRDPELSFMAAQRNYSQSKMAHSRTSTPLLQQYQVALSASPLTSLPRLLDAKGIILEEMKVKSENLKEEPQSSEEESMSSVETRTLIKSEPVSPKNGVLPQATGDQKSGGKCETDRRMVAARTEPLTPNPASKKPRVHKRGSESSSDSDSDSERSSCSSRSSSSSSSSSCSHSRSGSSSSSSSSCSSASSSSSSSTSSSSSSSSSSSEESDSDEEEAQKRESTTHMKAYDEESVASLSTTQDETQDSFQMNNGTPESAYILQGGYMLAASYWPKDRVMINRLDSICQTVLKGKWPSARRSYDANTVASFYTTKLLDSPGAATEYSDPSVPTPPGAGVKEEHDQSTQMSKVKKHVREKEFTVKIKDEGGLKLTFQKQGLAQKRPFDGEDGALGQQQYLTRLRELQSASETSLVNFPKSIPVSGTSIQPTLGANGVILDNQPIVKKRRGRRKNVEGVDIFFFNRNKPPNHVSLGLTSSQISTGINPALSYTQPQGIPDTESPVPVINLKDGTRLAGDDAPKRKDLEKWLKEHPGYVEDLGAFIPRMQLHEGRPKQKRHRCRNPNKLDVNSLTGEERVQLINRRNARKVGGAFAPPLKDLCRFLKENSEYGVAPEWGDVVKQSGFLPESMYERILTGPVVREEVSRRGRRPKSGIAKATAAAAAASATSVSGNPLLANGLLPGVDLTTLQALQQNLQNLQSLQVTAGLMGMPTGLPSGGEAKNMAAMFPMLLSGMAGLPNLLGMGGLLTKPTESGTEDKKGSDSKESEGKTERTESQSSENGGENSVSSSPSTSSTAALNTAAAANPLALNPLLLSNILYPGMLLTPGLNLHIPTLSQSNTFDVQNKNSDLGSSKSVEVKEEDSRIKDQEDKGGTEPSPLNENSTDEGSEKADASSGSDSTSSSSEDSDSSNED
Sequence of UniProt P30281 (P30281 whole entry, looked up): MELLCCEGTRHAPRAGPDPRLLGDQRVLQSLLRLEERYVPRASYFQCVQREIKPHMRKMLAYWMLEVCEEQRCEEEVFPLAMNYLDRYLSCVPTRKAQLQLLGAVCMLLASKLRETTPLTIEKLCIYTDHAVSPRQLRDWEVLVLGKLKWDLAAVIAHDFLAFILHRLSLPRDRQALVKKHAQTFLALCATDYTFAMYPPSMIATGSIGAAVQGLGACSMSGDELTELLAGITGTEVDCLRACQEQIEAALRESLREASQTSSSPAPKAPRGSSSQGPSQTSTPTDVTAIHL
Sequence of UniProt P0DMB2 (P0DMB2 whole entry, looked up): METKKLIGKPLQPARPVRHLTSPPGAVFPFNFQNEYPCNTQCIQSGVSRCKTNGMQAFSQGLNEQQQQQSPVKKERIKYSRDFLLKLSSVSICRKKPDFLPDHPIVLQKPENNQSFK
Sequence of UniProt Q9BUK0 (Q9BUK0 whole entry, looked up): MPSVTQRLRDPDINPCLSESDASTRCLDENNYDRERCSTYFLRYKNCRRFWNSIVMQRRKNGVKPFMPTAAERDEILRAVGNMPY

| Target | log2 fold change [1] | log2 fold change [2] | log2 fold change [3] | log2 fold change [4] | log2 fold change [5] | log2 fold change [6] | log2 fold change [7] | log2 fold change [8] | log2 fold change [9] | log2 fold change [10] | log2 fold change [11] | log2 fold change [12] | log2 fold change [13] | log2 fold change [14] | log2 fold change [15] | log2 fold change [16] | log2 fold change [17] | log2 fold change [18] | log2 fold change [19] | log2 fold change [20] |
| --- | --- | --- | --- | --- | --- | --- | --- | --- | --- | --- | --- | --- | --- | --- | --- | --- | --- | --- | --- | --- |
| CDK8 (UniProt P49336) | -0.012 | -0.059 | 0.028 | -0.128 | 0.068 | 0.004 | 0.128 | 0.029 | 0.006 | 0.097 | -0.041 | -0.011 | -0.073 | -0.058 | 0.095 | 0.088 | 0.016 | 0.16 | – | – |
| C16orf70 (UniProt Q9BSU1) | 0.023 | 0.194 | -0.06 | 0.271 (active) | 0.033 | -0.128 | -0.193 | -0.021 | -0.048 | -0.011 | 0.034 | 0.031 | -0.068 | – | -0.043 | 0 | 0.058 | -0.024 | 0.016 | 0.055 |
| CCAR2 (UniProt G3V119) | – | – | – | – | – | – | – | – | – | 0.017 | – | – | – | – | – | – | – | -0.047 | – | – |
| CANX (UniProt D6RHJ3) | – | -0.321 | – | 0.031 | – | – | -0.022 | – | – | -0.013 | – | – | – | 0.021 | – | – | – | -0.008 | – | – |
| CCND3 (UniProt P30281) | -0.034 | – | 0.064 | – | -0.03 | 0.106 | – | 0.033 | 0.122 | – | 0.039 | 0 | 0.032 | -0.104 | -0.063 | -0.021 | -0.067 | – | -0.228 | 0.116 |
| C6orf120 (UniProt Q7Z4R8) | 0.043 | – | -0.014 | – | 0.008 | – | – | – | 0.013 | -0.017 | – | – | -0.003 | – | 0.015 | – | – | 0.126 | – | – |
| CDC25A (UniProt P30304) | 0.016 | – | 0.085 | – | – | 0 | – | 0.052 | – | -0.009 | 0.014 | -0.044 | 0.019 | -0.017 | 0.012 | 0.087 | 0.015 | 0.002 | – | – |
| CHD9 (UniProt Q3L8U1) | -0.046 | 0.169 | -0.167 | 0.191 | – | 0.043 | -0.059 | 0.016 | – | – | -0.117 | -0.147 | -0.074 | 0.212 | 0.038 | -0.031 | -0.023 | – | – | – |
| ATE1 (UniProt O95260) | – | – | – | – | 0.005 | – | – | – | 0.081 | -0.025 | – | – | – | – | – | -0.101 | – | -0.022 | – | – |
| C15orf39 (UniProt Q6ZRI6) | -0.029 | – | 0.026 | – | -0.031 | 0.052 | – | 0.034 | -0.141 | – | -0.005 | -0.029 | -0.06 | 0.104 | 0.039 | -0.03 | 0.019 | – | 0.019 | -0.009 |
| ATG4D (UniProt Q86TL0) | – | – | – | – | 0.072 | 0.049 | – | -0.142 | -0.086 | – | 0.049 | 0.074 | – | – | 0.319 | -0.096 | -0.052 | – | 0.047 | -0.074 |
| CDC14A isoform 2 (UniProt Q9UNH5) | – | – | – | – | – | 0.082 | – | -0.102 | – | 0.107 | -0.336 | -0.135 | – | -0.04 | – | 0.145 | 0.219 | 0.006 | – | – |
| C8orf88 (UniProt P0DMB2) | -0.006 | – | -0.185 | – | 0.028 | -0.003 | – | -0.013 | -0.004 | – | 0.06 | 0.047 | -0.05 | – | 0.006 | 0.052 | 0.022 | – | – | – |
| CEP128 (UniProt Q6ZU80) | – | -0.069 | – | 0 | -0.234 | 0.236 | -0.102 | -0.212 | 0.166 | – | -0.06 | -0.001 | – | – | 0.078 | – | -0.03 | – | -0.138 | -0.015 |
| ATPSCKMT (UniProt Q6P4H8) | – | – | – | – | 0 | 0.075 | – | -0.046 | -0.042 | – | -0.15 | 0.088 | – | – | 0.019 | -0.015 | -0.001 | – | -0.074 | -0.006 |
| CHD4, A0A2R8Y521 | – | – | – | – | – | 0.259 | – | 0.178 | – | -0.049 | -0.175 | -0.011 | – | -0.19 | 0.191 | – | 0.228 | 0.314 | -0.033 | 0.261 |
| BNIP3 (UniProt Q12983) | -0.008 | – | 0.036 | – | -0.013 | 0.028 | – | 0.057 | 0.04 | 0.048 | 0.032 | 0.01 | -0.002 | -0.068 | -0.002 | 0.045 | -0.047 | 0.003 | 0.031 | 0.02 |
| CARHSP1 (UniProt H3BNU9) | – | – | – | – | -0.215 | – | – | – | 0.147 | -0.005 | – | – | – | -0.107 | – | – | – | 0.107 | – | – |
| CHCHD7 isoform 4 (UniProt Q9BUK0) | – | -0.158 | – | 0.048 | 0.014 | 0.046 | -0.012 | -0.025 | -0.109 | 0.008 | -0.038 | -0.014 | – | 0.116 | 0.002 | -0.025 | 0.024 | -0.061 | 0.006 | 0.072 |
| BRD2 isoform 2 (UniProt P25440) | -0.039 | – | 0.02 | 0.036 | 0 | 0.109 | -0.014 | 0.003 | 0.074 | -0.041 | -0.056 | 0.021 | 0.26 | -0.025 | 0.008 | 0.056 | 0.049 | 0.105 | -0.134 | -0.114 |

Reference: the supplement of paper PMC10849652
